Results on six compounds are retold here after PubChem BioAssay (EPA / NIEHS).

Test [1] is described as follows: ATG_GAL4_TRANS: Attagene TRANS-FACTORIAL HepG2 Assay for GAL4 (Internal Marker) (AID 2282976; active = hit-call score of the fitted dose curve at least 0.9, where 1 is the maximum). The following applies: HepG2 Attagene TRANS GAL4 internal marker reporter. Summed up:
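In transfected human HepG2 liver cells dosed 24 h, GAL4 reporter mRNA serves as a baseline marker. Detection by RT-PCR with fluorescent capillary electrophoresis, activity fitted upward relative to DMSO.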

For test [2], the target named is Estrogen-related receptor gamma (Homo sapiens) (UniProt P62508). Description: ATG_ERRg_TRANS: Attagene TRANS-FACTORIAL HepG2 Assay for human Estrogen-Related Receptor gamma (ERRg) (AID 2282977; active = hit-call score of the fitted dose curve at least 0.9, where 1 is the maximum;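 note: hits increase reporter signal over DMSO so potencies reflect activators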). The following applies: HepG2 Attagene TRANS reporter, ERRg transactivation. In short, it runs like this:
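Transient HepG2 transfectants, 24 h compound exposure, GAL4-UAS reporter mRNA by RT-PCR/6-FAM labelling/capillary electrophoresis; positive direction vs DMSO.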

The target of test [3] is Glucocorticoid receptor (Homo sapiens) (UniProt P04150). Description: ATG_GR_TRANS: Attagene TRANS-FACTORIAL HepG2 Assay for human Glucocorticoid Receptor (GR) (AID 2282978; active = hit-call score of the fitted dose curve at least 0.9, where 1 is the maximum;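 note: activators score as hits since higher reporter transcript over DMSO is fitted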). The following applies: HepG2 Attagene TRANS GR reporter, mRNA transcription. Summed up:
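Multiplexed TRANS reporter system, HepG2; 24 h exposure; RNA → oligo(dT) RT → reporter-specific PCR → 6-FAM primer extension → HpaI cut → CE fluorescence. Gain-of-signal vs DMSO.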

For test [4], the target named is Oxysterols receptor LXR-alpha (Homo sapiens) (UniProt Q13133). Description: ATG_LXRa_TRANS: Attagene TRANS-FACTORIAL HepG2 Assay for human Liver X Receptor alpha (LXRa) (AID 2282980; active = hit-call score of the fitted dose curve at least 0.9, where 1 is the maximum). The following applies: HepG2 Attagene TRANS reporter, LXRa transactivation. Summed up:
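Chemical-induced reporter mRNA measured by RT-PCR with fluorescent labelling and capillary electrophoresis after 24 h dosing of transiently transfected HepG2 cells expressing exogenous NR-Gal4 chimeras; increases scored against DMSO baseline.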

The target in test [5] is Oxysterols receptor LXR-beta (Homo sapiens) (UniProt P55055). Description: ATG_LXRb_TRANS: Attagene TRANS-FACTORIAL HepG2 Assay for human Liver X Receptor beta (LXRb) (AID 2282981; active = hit-call score of the fitted dose curve at least 0.9, where 1 is the maximum). The following applies: HepG2 Attagene TRANS GAL4-LXRb reporter, mRNA. In short, it runs like this:
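Gain-of-signal mRNA reporter endpoint, DMSO as negative control. Transiently transfected HepG2 cells carrying the NR-Gal4 chimera and GAL4-UAS reporter units were treated 24 h; transcripts quantified by RT-PCR and capillary electrophoresis fluorescence.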

Test [6] concerns the target Hepatocyte nuclear factor 4-alpha (Homo sapiens) (UniProt P41235). Description: ATG_HNF4a_TRANS: Attagene TRANS-FACTORIAL HepG2 Assay for human Hepatocyte Nuclear Factor 4 alpha (HNF4a) (AID 2282982; active = hit-call score of the fitted dose curve at least 0.9, where 1 is the maximum). The note with it: HepG2 HNF4a transactivation reporter, mRNA readout. Summed up:
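Gain-of-signal mRNA induction, relative to DMSO vehicle, was read after 24 h compound treatment of HepG2 cells bearing transfected GAL4-UAS reporters. Detection used RT-PCR, 6-FAM primer extension and capillary electrophoresis.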

Test [7] is described as follows: ATG_M_06_TRANS: Attagene TRANS-FACTORIAL HepG2 Assay for M06 Transcription Factor (Internal Marker) (AID 2282983; active = hit-call score of the fitted dose curve at least 0.9, where 1 is the maximum). The note with it: HepG2 Attagene TRANS M06 internal marker reporter. Summed up:
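Cells: HepG2, transient multi-reporter transfection. Exposure: 24 h. Detection: RT-PCR, 6-FAM labelling, HpaI digestion (2 h, 37 °C), capillary electrophoresis. Baseline: DMSO.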

Test [8] is described as follows: ATG_M_32_TRANS: Attagene TRANS-FACTORIAL HepG2 Assay for M32 Transcription Factor (Internal Marker) (AID 2282984; active = hit-call score of the fitted dose curve at least 0.9, where 1 is the maximum;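 note: transcript level of a background control reporter unit measured by RT-PCR and capillary electrophoresis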). The note with it: HepG2 Attagene TRANS M32 internal marker reporter. In short, it runs like this: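 Capillary electrophoresis of 6-FAM-labelled reporter fragments gives the signal; data fitted for gain over DMSO negative control. Source: HepG2 cells bearing transient multiple reporter transcription units, 24 h exposure.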

Test [9] deals with Nuclear receptor subfamily 4 group A member 2 (Homo sapiens) (UniProt P43354). Description: ATG_NURR1_TRANS: Attagene TRANS-FACTORIAL HepG2 Assay for human Nuclear Receptor Related Protein 1 (NURR1) (AID 2282985; active = hit-call score of the fitted dose curve at least 0.9, where 1 is the maximum). The following applies: HepG2 Attagene TRANS reporter, mRNA readout. In short, it runs like this: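 HepG2 / transient MRTU transfection / 24 h compound exposure / RT-PCR + CE fluorescence of reporter mRNA / gain-of-signal vs DMSO.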
Chain of Nuclear receptor subfamily 4 group A member 2 (Homo sapiens) (P43354 whole entry, looked up): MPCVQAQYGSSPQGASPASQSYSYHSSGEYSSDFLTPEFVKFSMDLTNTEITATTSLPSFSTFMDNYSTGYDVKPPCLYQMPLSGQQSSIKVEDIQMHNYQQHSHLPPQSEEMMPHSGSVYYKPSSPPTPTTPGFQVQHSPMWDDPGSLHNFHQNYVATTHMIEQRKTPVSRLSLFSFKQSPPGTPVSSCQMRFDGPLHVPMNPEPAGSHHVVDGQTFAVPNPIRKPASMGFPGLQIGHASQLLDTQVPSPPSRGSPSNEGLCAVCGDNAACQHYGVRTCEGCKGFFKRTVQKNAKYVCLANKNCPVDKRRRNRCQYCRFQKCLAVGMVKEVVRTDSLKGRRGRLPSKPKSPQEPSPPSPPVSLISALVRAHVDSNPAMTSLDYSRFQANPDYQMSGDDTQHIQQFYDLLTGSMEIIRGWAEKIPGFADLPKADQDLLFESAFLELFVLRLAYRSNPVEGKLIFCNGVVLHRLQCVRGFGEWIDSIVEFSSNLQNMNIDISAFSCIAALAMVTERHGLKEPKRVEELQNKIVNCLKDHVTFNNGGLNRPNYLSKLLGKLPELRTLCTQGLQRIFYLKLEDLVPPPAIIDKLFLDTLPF

Test [10] concerns the target Transcriptional activator Myb (Homo sapiens) (UniProt P10242). Description: ATG_Myb_CIS: Attagene CIS-FACTORIAL HepG2 Assay for human Myeloblastosis (Myb) Proto-Oncogene Transcription Factor (AID 2282986). The following applies: HepG2 Attagene CIS-FACTORIAL Myb reporter transcription; actives raise or lower the signal. In short, it runs like this:
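Endogenous transcription factor activity at a Myb-responsive cis element is reported in human liver HepG2 cells after 24 h chemical treatment. Reporter mRNA is detected by RT-PCR and capillary electrophoresis fluorescence, with DMSO as baseline.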

Test [11] concerns the target Nuclear respiratory factor 1 (Homo sapiens) (UniProt Q16656). Description: ATG_NRF1_CIS: Attagene CIS-FACTORIAL HepG2 Assay for human Nuclear Respiratory Factor 1 (NRF1) Orphan Gene (AID 2282987). The note with it: HepG2 NRF1 cis-element reporter, Attagene multiplex; actives raise or lower the signal. In short, it runs like this:
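Human hepatoma HepG2 cells carrying transfected promoter-regulated reporter units were incubated with test chemicals for 24 h. Reporter transcripts were measured by RT-PCR plus capillary electrophoresis, and endpoints derived by bidirectional fitting with DMSO as baseline.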

Test [12] concerns the target Myc proto-oncogene protein (Homo sapiens) (UniProt P01106). Description: ATG_Myc_CIS: Attagene CIS-FACTORIAL HepG2 Assay for human Myelocytomatosis (Myc) Proto-Oncogene Transcription Factor (AID 2282990). The note with it: HepG2, Attagene cis-reporter transcription factor activity; actives raise or lower the signal. In short, it runs like this:
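Fluorescence intensity of reporter-specific cDNA fragments, separated by capillary electrophoresis, gives the signal. Transfected HepG2 cells carrying cis-promoter reporter constructs are incubated with compound for 24 h; DMSO serves as baseline.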

Test [13] can be described thus: ATG_NF_kB_CIS: Attagene CIS-FACTORIAL HepG2 Assay for human Nuclear Factor Kappa B (NF-kB) (AID 2282991). The note with it: HepG2 Attagene cis-factorial NF-kB reporter mRNA; actives raise or lower the signal. In short, it runs like this:
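Multiplexed cis-reporter assay in transiently transfected HepG2. 24 h treatment; RNA isolated, RT-PCR, labelled fragments resolved by CE. DMSO baseline.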

The nature of test [14]: ATG_NRF2_ARE_CIS: Attagene CIS-FACTORIAL HepG2 Assay for human Nuclear Factor Erythroid 2 Related Factor 2 (NFR2) response to Antioxidant Response Elements (ARE) (AID 2282992).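 For AC50: reporter mRNA level measured by RT-PCR and capillary electrophoresis fluorescence.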 The note with it: HepG2 Attagene ARE/NRF2 reporter, transcription factor activity; actives raise or lower the signal. Summed up:
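HepG2 cells transiently transfected with multiplexed cis-regulated reporter transcription units measure endogenous transcription factor activity. Reporter mRNA at 24 h is quantified by RT-PCR, fluorescent labelling and capillary electrophoresis, with bidirectional fitting relative to DMSO.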

A short description of test [15]: ATG_Oct_MLP_CIS: Attagene CIS-FACTORIAL HepG2 Assay for human Octamer-Binding Transcription Factor (Oct) (AID 2282993). The following applies: HepG2 Attagene cis-factorial Oct reporter, mRNA; actives raise or lower the signal. Summed up: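 HepG2 cells transiently transfected with cis-promoter-driven multiplexed reporter transcription units, dosed for 24 h. Reporter mRNA quantified by RT-PCR, fluorescent labelling, HpaI digestion and capillary electrophoresis; bidirectional fits versus DMSO baseline.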

Test [16] has as its target Cellular tumor antigen p53 (Homo sapiens) (UniProt P04637). Description: ATG_p53_CIS: Attagene CIS-FACTORIAL HepG2 Assay for human p53 Transcription Factor (AID 2282994). The note with it: HepG2 p53 cis-element reporter, Attagene mRNA; actives raise or lower the signal. In short, it runs like this: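 HepG2 cells transiently transfected with multiplexed cis-regulated reporter transcription units read endogenous TF activity. After 24 h compound exposure, reporter mRNA was quantified by RT-PCR, fluorescent labelling, HpaI digestion and capillary electrophoresis; bidirectional fits versus DMSO baseline.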

A short description of test [17]: BSK_3C_TissueFactor: BioMAP Diversity Plus: 3C Assay for Tissue Factor Biomarker Activity (AID 2282997). The following applies: BioMAP 3C HUVEC, tissue factor biomarker readout; actives raise or lower the signal. In short, it runs like this: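 Dosing of human umbilical vein endothelial cells preceded a 24 h incubation. Tissue Factor was then read by ELISA, with increases and decreases both scored relative to DMSO controls.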

Test [18] in a line: BSK_3C_uPAR: BioMAP Diversity Plus: 3C Assay for Urokinase-type plasminogen activator receptor (uPAR) Biomarker Activity (AID 2282998). The note with it: BioMAP 3C HUVEC, uPAR biomarker ELISA; actives raise or lower the signal. Summed up: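 Human umbilical vein endothelial primary cells were exposed to test chemical for 24 h. Cell-surface uPAR was then quantified by ELISA, and responses were fitted bidirectionally against DMSO as negative control and baseline.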

For test [19], the target named is Bile acid receptor (Homo sapiens) (UniProt Q96RI1). Description: ATG_FXR_TRANS: Attagene TRANS-FACTORIAL HepG2 Assay for Farnesoid X Receptor (FXR) (AID 2282979; active = hit-call score of the fitted dose curve at least 0.9, where 1 is the maximum;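 note: hits raise reporter mRNA above DMSO so AC50 marks FXR activation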). The following applies: HepG2 Attagene TRANS FXR-GAL4 reporter transcription. Summed up: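 Reporter transcripts from transfected HepG2 cells were measured 24 h after dosing, using RT-PCR with capillary electrophoresis of 6-FAM-labelled fragments. The read-out reflects activity of exogenous FXR-Gal4 chimera on GAL4-UAS units, with induction relative to DMSO.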

For orientation: AC50 means the concentration at which the activity in the assay is half-maximal.

Several values for one entry are separate records, joined by “and”; a condition that tells them apart may be missing. Identical values can stand only once. Inconclusive results are not listed. A structure can be active in one record and inactive in another. Activity calls are given as the source filed them. Rule for the calls, unless noted: active = hit-call score of the fitted dose curve at least 0.9, where 1 is the maximum; inactive = score below 0.9.

Chain of Glucocorticoid receptor (Homo sapiens) (P04150 whole entry, looked up): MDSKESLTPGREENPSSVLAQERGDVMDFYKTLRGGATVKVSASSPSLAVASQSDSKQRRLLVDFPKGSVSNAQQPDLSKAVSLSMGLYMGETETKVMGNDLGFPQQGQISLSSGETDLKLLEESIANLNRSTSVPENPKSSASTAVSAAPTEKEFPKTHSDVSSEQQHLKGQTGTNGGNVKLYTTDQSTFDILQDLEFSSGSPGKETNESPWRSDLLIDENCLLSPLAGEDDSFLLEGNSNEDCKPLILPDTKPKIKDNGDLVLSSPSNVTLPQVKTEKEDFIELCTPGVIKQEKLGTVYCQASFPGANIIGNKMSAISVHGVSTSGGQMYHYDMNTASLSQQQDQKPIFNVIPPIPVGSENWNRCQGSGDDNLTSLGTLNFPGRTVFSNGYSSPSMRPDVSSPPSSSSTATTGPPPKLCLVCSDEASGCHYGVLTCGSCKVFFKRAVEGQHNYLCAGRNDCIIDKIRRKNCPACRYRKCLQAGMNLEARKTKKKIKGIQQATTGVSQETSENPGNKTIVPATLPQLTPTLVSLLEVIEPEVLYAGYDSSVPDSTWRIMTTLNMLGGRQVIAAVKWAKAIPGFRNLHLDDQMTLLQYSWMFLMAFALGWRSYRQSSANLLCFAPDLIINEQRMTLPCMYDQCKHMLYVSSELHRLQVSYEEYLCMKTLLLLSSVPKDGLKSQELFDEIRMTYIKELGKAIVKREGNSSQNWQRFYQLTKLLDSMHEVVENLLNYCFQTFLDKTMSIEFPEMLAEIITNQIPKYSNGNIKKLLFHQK
Chain of Nuclear respiratory factor 1 (Homo sapiens) (Q16656 whole entry, looked up): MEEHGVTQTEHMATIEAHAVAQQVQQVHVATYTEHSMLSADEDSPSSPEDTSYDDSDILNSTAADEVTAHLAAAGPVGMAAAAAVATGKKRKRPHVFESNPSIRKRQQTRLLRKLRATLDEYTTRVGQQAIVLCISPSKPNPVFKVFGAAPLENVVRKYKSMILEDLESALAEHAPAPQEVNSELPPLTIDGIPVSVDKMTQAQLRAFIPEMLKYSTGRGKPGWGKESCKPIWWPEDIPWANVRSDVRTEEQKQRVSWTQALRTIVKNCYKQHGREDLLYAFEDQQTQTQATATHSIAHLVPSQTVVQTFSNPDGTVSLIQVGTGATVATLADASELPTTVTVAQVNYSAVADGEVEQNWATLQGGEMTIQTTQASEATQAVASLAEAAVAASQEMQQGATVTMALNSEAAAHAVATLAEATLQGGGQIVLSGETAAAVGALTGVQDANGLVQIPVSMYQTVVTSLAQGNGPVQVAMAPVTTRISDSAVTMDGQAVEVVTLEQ
Chain of Estrogen-related receptor gamma (Homo sapiens) (P62508 whole entry, looked up, the tested form may be a part): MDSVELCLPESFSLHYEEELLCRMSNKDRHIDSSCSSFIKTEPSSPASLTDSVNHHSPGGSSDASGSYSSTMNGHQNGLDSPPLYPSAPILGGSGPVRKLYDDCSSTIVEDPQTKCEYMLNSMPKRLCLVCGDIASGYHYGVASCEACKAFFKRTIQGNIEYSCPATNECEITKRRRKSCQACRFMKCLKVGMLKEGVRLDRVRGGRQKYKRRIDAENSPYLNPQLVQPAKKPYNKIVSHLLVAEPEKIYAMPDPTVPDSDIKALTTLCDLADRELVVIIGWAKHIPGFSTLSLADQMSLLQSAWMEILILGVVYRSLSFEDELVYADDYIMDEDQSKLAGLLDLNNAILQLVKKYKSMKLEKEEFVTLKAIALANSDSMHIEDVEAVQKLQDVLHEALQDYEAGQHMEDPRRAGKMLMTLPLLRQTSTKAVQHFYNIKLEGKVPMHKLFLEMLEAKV
Chain of Transcriptional activator Myb (Homo sapiens) (P10242 whole entry, looked up): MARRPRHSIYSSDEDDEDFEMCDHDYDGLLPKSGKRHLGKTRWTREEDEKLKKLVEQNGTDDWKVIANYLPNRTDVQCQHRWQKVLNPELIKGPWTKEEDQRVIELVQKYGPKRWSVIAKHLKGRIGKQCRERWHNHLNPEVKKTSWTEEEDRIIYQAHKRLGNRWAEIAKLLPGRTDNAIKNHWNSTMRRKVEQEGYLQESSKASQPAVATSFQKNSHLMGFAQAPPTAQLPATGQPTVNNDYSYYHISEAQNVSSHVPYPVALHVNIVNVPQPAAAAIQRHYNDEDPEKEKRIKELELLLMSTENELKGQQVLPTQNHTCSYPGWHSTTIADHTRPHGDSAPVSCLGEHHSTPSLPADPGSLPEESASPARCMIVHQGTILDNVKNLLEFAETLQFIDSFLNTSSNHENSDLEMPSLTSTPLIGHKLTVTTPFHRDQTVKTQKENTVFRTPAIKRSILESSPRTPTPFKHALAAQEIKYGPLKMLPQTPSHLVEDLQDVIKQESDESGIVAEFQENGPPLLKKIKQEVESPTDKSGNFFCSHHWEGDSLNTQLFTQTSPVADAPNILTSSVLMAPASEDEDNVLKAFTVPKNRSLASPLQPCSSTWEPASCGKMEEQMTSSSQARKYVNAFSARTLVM
Chain of Hepatocyte nuclear factor 4-alpha (Homo sapiens) (P41235 whole entry, looked up, the tested form may be a part): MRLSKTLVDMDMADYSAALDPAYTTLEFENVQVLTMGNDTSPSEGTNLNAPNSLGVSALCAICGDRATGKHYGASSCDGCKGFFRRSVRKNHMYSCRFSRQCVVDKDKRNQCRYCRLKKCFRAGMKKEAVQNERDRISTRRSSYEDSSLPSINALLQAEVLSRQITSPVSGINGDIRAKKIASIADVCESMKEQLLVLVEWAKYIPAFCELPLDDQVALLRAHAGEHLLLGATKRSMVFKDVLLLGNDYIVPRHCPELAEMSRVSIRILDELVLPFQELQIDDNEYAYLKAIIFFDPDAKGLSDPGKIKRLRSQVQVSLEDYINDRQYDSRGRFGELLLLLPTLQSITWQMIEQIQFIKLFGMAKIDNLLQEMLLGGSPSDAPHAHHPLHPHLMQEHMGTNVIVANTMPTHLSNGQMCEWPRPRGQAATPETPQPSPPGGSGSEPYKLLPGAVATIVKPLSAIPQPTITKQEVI
Chain of Myc proto-oncogene protein (Homo sapiens) (P01106 whole entry, looked up, the tested form may be a part): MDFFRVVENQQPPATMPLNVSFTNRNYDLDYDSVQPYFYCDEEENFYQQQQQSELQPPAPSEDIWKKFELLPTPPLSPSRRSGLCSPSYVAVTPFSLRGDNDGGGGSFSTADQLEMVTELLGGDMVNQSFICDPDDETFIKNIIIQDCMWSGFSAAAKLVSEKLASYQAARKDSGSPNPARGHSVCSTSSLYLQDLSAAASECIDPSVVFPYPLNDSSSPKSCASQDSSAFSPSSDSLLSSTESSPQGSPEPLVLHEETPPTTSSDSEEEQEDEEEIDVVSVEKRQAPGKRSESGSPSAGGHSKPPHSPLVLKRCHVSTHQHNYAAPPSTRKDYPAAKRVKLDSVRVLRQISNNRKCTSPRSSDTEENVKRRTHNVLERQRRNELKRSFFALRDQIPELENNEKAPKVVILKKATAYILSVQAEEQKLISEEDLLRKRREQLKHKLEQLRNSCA
Chain of Cellular tumor antigen p53 (Homo sapiens) (P04637 whole entry, looked up): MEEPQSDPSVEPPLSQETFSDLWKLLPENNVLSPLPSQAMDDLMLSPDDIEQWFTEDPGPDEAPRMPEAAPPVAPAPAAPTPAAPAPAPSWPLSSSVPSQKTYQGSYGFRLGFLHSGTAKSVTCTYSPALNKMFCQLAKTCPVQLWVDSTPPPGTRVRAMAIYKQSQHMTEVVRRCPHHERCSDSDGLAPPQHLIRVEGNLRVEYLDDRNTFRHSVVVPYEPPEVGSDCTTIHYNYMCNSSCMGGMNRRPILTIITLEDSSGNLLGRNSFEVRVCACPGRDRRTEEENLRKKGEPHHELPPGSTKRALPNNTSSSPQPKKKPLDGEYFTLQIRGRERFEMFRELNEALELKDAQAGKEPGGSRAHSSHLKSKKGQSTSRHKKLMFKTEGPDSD
Chain of Oxysterols receptor LXR-alpha (Homo sapiens) (Q13133 whole entry, looked up, the tested form may be a part): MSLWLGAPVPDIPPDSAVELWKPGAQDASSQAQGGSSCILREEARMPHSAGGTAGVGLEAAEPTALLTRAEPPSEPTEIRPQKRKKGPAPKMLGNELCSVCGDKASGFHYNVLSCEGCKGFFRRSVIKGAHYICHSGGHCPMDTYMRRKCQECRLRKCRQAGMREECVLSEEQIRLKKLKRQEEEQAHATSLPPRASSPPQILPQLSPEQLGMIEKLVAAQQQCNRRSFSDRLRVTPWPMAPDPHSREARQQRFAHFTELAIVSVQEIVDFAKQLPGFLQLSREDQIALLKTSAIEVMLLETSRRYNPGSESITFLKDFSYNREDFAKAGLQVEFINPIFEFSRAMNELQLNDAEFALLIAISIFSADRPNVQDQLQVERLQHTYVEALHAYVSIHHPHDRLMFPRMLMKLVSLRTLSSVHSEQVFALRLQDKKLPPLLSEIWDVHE

Regarding `CON(C)C(=O)Nc1ccc(Cl)c(Cl)c1`, the call in test [1], in [2], in test [3], in test [4], in test [5] and in test [6] was inactive. Further, the call in test [7], in [8], in [9], in [10], in [11] and in test [12] was inactive. In addition, the compound was called inactive in test [13], in [15], in test [16], in [17] and in [18]. For the same compound, the AC50 in [14] was 27.8 µM (active) [middle of 4 runs].
`CC1COC(Cn2cncn2)(c2ccc(Oc3ccc(Cl)cc3)cc2Cl)O1` (centres undefined): the result in [2], in test [3], in test [19], in [4], in [5] and in test [7] was inactive. Further, the compound was called inactive in test [8], in [10], in test [11], in [12] and in [16]. Also, the AC50 in [14] was 1.88 µM (active); in [15] it was 2.45 µM (active); in test [17], 31.5 µM (active); in [18], 28.4 µM (active).
Consider `CCCCNC(=O)OCC#CI`, for which the compound was called inactive in test [2], in test [3], in test [19], in test [4], in test [5] and in test [7]. Further, the outcome in [10], in [11], in test [12], in test [14], in test [15] and in [16] was inactive. Also, the half-maximal activity concentration (AC50) in test [6] is 64.2 µM (active); in test [12], 26.4 µM (active); in test [14], 27.6 µM (active); in [15], 29.9 µM (active); in test [16], 33.5 µM (active); in test [17], 11.6 µM (active) and 21.2 µM (active). Besides, the AC50 in [18] is 13.4 µM (active) and 12.9 µM (active).
`COc1cnc(OC)n2nc(NS(=O)(=O)c3c(OCC(F)F)cccc3C(F)(F)F)nc12`: the compound was classed as inactive in test [1], in test [3], in [4], in [5], in test [6] and in test [7]. The outcome in test [9], in [10], in test [11], in test [12], in [14] and in test [15] was inactive. Also, the call in [16], in test [17] and in test [18] was inactive.
Take `CCCC1COC(Cn2cncn2)(c2ccc(Cl)cc2Cl)O1` (centres undefined): the compound was called inactive in test [1], in [3], in [4], in [5], in test [6] and in test [7]. For the same compound, the outcome in test [8], in test [9], in [10], in [11], in test [12] and in [13] was inactive. Moreover, the result in [14], in test [15], in [16], in test [17] and in [18] was inactive. Besides, the AC50 is 27.1 µM (active) in test [14] and 8.1 µM (active) in test [15].
Take `CCCCOC(=O)c1ccccc1C(=O)OCCCC`: the compound was called inactive in test [1], in test [2], in test [3], in test [4], in test [5] and in [6]. The call in test [7], in [8], in [9], in test [10], in [11] and in [12] was inactive. In addition, the outcome in test [13], in test [15], in test [16], in test [17] and in [18] was inactive. The AC50 in test [14] was 62.4 µM (active) [middle of 5 runs].
